SMILES strings stand for the structures. “And” between values parts separate entries of the source, which are not always exact repeats. Identical values can stand only once. Results filed as inconclusive are left out. Entries that show only a call come without a potency. The source holds several records for some structures; these can differ, active in one and inactive in another. The source made the active and inactive calls. Calls come from the whole dose curve; as a rule, active = well fitted curve in the direction sought with a large enough effect in the repeat runs; inconclusive = weak or mixed curves; inactive = no such curve, though single readings can be large; an effect the other way counts as inactive or inconclusive.
Potency is the fitted concentration of half-maximal effect.

One assay can be described thus: qHTS RealTime-Glo MT Cell Viability Assay in HEK293 cells - 0 hour (AID 1224880). Note: nearly all actives have a fitted effect of over 45% in size. To be noted: RealTime-Glo luminescence; series mostly up to 76.8 µM. Put shortly: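 HEK293 cells mixed with RealTime-Glo reagents (NanoLuc plus cell-permeant prosubstrate) at 600 cells/well, preincubated 5 h at 37 C/5% CO2, then given 23 nL compound in DMSO. Nonlytic luminescence from viable cells was read at 0, 8, 16, 24, 32 and 40 h.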
Take `CN1C(C(=O)Nc2ccccn2)=C(O)c2ccccc2S1(=O)=O`: the Potency entry was “inactive”.
Same read-out and setting: with `CC(=O)c1ccccn1` the entry was “inactive”; with `O=C(/C=C/c1ccccc1)OCc1ccccc1`, “inactive”.
As for `O=C=Nc1ccc(Cc2ccc(N=C=O)cc2)cc1`, the Potency result was “inactive”.
Consider `O=Cc1ccccc1O`, for which the Potency result is “inactive”.
Consider `OC(CCl)CCl`, for which the Potency entry was “inactive”.
Consider `Cc1c(OCC(F)(F)F)ccnc1CS(=O)c1nc2ccccc2[nH]1` (stereo not drawn), for which the Potency entry was “inactive”.
For `CCC(C)(O)CCCC(C)C` (stereo not drawn), the Potency entry was “inactive”.
Still for that read-out and setting: with `O=C(OCc1ccccc1)c1ccccc1O` the entry was “inactive”; with `COc1ccc(C(=O)CC(=O)c2ccc(C(C)(C)C)cc2)cc1`, “inactive”.
Turning to `COC(=O)CCC(=O)OC`, the Potency result was “inactive”.
Same read-out and setting: with `CCCCOCCOCCO` the entry was “inactive”.
In the case of `C=CC(C)(CCC=C(C)C)OC(C)=O` (stereo not drawn), the Potency result is “inactive”.
On to `Cc1ccc(C)c(O)c1C`, for which the Potency entry is “inactive”.
Same read-out and setting: with `Nc1ccc(Cl)cc1Cl` the entry was “inactive”.
For the compound `CC(C)Oc1ccc2c(=O)c(-c3ccccc3)coc2c1`, the Potency result is “inactive”.
Take `O=C(c1ccccc1)c1ccccc1O`: the Potency result is “inactive”.
With `c1ccc2sc(SSN3CCOCC3)nc2c1`, the Potency entry was “inactive”.
Still for that read-out and setting: with `O=C(c1ccc(OCCN2CCCCC2)cc1)c1c(-c2ccc(O)cc2)sc2cc(O)ccc12` the entry was “inactive”; with `O=[N+]([O-])c1ccc2c(c1)Cc1ccccc1-2`, “inactive”.
As to `CCCc1c(OCCCCc2nn[nH]n2)ccc(C(C)=O)c1O`, the Potency result was “inactive”.
With `Brc1cc(Oc2cc(Br)c(Br)c(Br)c2Br)c(Br)c(Br)c1Br`, the Potency result is “inactive”.
As for `c1ccc2cc(Nc3ccc(Nc4ccc5ccccc5c4)cc3)ccc2c1`, the Potency result is “inactive”.
With `CCOCCOCCO`, the Potency result is “inactive”.
Turning to `CCCCOCCOCCOCCO`, the Potency entry is “inactive”.
Take `Nc1ncn([C@@H]2O[C@H](CO)[C@@H](O)[C@H]2O)c(=O)n1`: the Potency result is “inactive”.
In the case of `c1ccc2c(c1)c1cccc3ccc4cccc2c4c31`, the Potency entry is “inactive”.
With `Nc1ncnc2nc[nH]c12`, the Potency result is “inactive”.
In the case of `CN(C)CCN(Cc1cccs1)c1ccccn1`, the Potency entry was “inactive”.
Regarding `Nc1ccc(S(=O)(=O)Nc2cnc3ccccc3n2)cc1`, the Potency result is “inactive”.
In the case of `CC1=CC2C3CC(C=C3C)C2C1` (stereo not drawn), the Potency entry is “inactive”.
Same read-out and setting: with `CC(C)(C)NC(=O)[C@H]1CC[C@H]2[C@@H]3CC[C@H]4NC(=O)C=C[C@]4(C)[C@H]3CC[C@]12C` the entry was “inactive”; with `C[C@]12CC[C@H]3[C@@H](CCC4=CC(=O)CC[C@@]43C)[C@@H]1CC[C@@H]2C(=O)CO`, 17.4 µM (active); with `CCCCC(CC)COP(=O)(OCC(CC)CCCC)OCC(CC)CCCC` (stereo not drawn), “inactive”.
With `Nc1ccc(Nc2ccccc2)cc1`, the Potency entry was “inactive”.
`CC(C)=CCC/C(C)=C\CO`: the Potency result is “inactive”.
On to `CCCCCCCCCC(=O)OC`, for which the Potency entry is “inactive”.
For `S=C(NC1CCCCC1)NC1CCCCC1`, the Potency entry was “inactive”.
As for `Clc1nc(Cl)c(Cl)c(Cl)c1Cl`, the Potency result is “inactive”.

The nature of another assay: A CellTox Green Cytotoxicity Assay to monitor cytotoxicity in HEK293 cells - 32 hour (AID 1224881). Note: nearly all actives have a fitted effect of over 40% in size. To be noted: CellTox Green fluorescence; series mostly up to 76.8 µM. Put shortly: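 HEK293 cells premixed with CellTox Green dye were seeded at 600 cells/well and left 5 h at 37 C/5% CO2 before pin transfer of 23 nL compound in DMSO. Fluorescence from dye bound to dead-cell DNA was read during 40 h treatment.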
With `CN1C(C(=O)Nc2ccccn2)=C(O)c2ccccc2S1(=O)=O`, the Potency result is “inactive”.
Turning to `CC(=O)c1ccccn1`, the Potency entry is “inactive”.
For `O=C(/C=C/c1ccccc1)OCc1ccccc1`, the Potency entry was “inactive”.
Take `O=C=Nc1ccc(Cc2ccc(N=C=O)cc2)cc1`: the Potency result was “inactive”.
Take `O=Cc1ccccc1O`: the Potency result is “inactive”.
Consider `OC(CCl)CCl`, for which the Potency result is “inactive”.
In the case of `Cc1c(OCC(F)(F)F)ccnc1CS(=O)c1nc2ccccc2[nH]1` (stereo not drawn), the Potency entry is “inactive”.
For `CCC(C)(O)CCCC(C)C` (stereo not drawn), the Potency result is “inactive”.
As for `O=C(OCc1ccccc1)c1ccccc1O`, the Potency entry was “inactive”.
Regarding `COc1ccc(C(=O)CC(=O)c2ccc(C(C)(C)C)cc2)cc1`, the Potency result is “inactive”.
`COC(=O)CCC(=O)OC`: the Potency entry is “inactive”.
Same read-out and setting: with `CCCCOCCOCCO` the entry was “inactive”; with `C=CC(C)(CCC=C(C)C)OC(C)=O` (stereo not drawn), “inactive”.
Turning to `Cc1ccc(C)c(O)c1C`, the Potency result is “inactive”.
The same measure, in the same setting: with `Nc1ccc(Cl)cc1Cl` the entry was “inactive”.
Turning to `CC(C)Oc1ccc2c(=O)c(-c3ccccc3)coc2c1`, the Potency entry is “inactive”.
For `O=C(c1ccccc1)c1ccccc1O`, the Potency result was “inactive”.
Still for that read-out and setting: with `c1ccc2sc(SSN3CCOCC3)nc2c1` the figure was 38.8 µM (active) and 54.9 µM (active); with `O=C(c1ccc(OCCN2CCCCC2)cc1)c1c(-c2ccc(O)cc2)sc2cc(O)ccc12`, 54.9 µM (active) and inactive; with `O=[N+]([O-])c1ccc2c(c1)Cc1ccccc1-2`, “inactive”.
In the case of `CCCc1c(OCCCCc2nn[nH]n2)ccc(C(C)=O)c1O`, the Potency entry is “inactive”.
Turning to `Brc1cc(Oc2cc(Br)c(Br)c(Br)c2Br)c(Br)c(Br)c1Br`, the Potency entry is “inactive”.
Still for that read-out and setting: with `c1ccc2cc(Nc3ccc(Nc4ccc5ccccc5c4)cc3)ccc2c1` the entry was “inactive”; with `CCOCCOCCO`, “inactive”; with `CCCCOCCOCCOCCO`, “inactive”.
The same measure, in the same setting: with `Nc1ncn([C@@H]2O[C@H](CO)[C@@H](O)[C@H]2O)c(=O)n1` the entry was “inactive”; with `c1ccc2c(c1)c1cccc3ccc4cccc2c4c31`, “inactive”; with `Nc1ncnc2nc[nH]c12`, “inactive”.
Regarding `CN(C)CCN(Cc1cccs1)c1ccccn1`, the Potency entry is “inactive”.
For `Nc1ccc(S(=O)(=O)Nc2cnc3ccccc3n2)cc1`, the Potency entry is “inactive”.
Still for that read-out and setting: with `CC1=CC2C3CC(C=C3C)C2C1` (stereo not drawn) the entry was “inactive and 38.9 µM (active)”; with `CC(C)(C)NC(=O)[C@H]1CC[C@H]2[C@@H]3CC[C@H]4NC(=O)C=C[C@]4(C)[C@H]3CC[C@]12C`, “inactive”.
Take `C[C@]12CC[C@H]3[C@@H](CCC4=CC(=O)CC[C@@]43C)[C@@H]1CC[C@@H]2C(=O)CO`: the Potency entry was “inactive”.
For `CCCCC(CC)COP(=O)(OCC(CC)CCCC)OCC(CC)CCCC` (stereo not drawn), the Potency result is “inactive”.
In the case of `Nc1ccc(Nc2ccccc2)cc1`, the Potency result is “inactive”.
As to `CC(C)=CCC/C(C)=C\CO`, the Potency result was “inactive”.
For `CCCCCCCCCC(=O)OC`, the Potency result is “inactive”.
Take `S=C(NC1CCCCC1)NC1CCCCC1`: the Potency entry is “inactive”.
With `Clc1nc(Cl)c(Cl)c(Cl)c1Cl`, the Potency result is “inactive”.

(Values after PubChem BioAssay (Tox21).)
